From PubChem
Rows were chosen to be rich in hits. Some 12% of all compounds tested hit in one or more screens of this group.
PLK1 PBD block: PLK1 (human) polo-box domain binding inhibition; P53350; Plk1 PBD binding of FITC phosphopeptide, fluorescence polarization; Potency, µM, without a hit: max response, negative = inhibition, usual class: inhibitors; hit rate 2.8% among 360,000; also: potency is read from the fitted curve at half-maximal effect; series mostly up to about 57 µM; % is scaled to controls: 0 for no effect and ±100 for the full control effect; nearly all actives have a fitted effect of over 65% in size
BAZ2B inh: inhibitors of human BAZ2B bromodomain; AID 504333; Q9UIF8; Potency, µM (highest dose often 114 µM), inactives show top-dose activity change, negative = inhibition, most hits filed as inhibitors; hit rate 4.4% among 360,000; AlphaScreen BAZ2B-H3K14Ac peptide displacement; also: potency is read from the fitted curve at half-maximal effect; % is scaled to controls: 0 for no effect and ±100 for the full control effect; nearly all actives have a fitted effect of over 60% in size
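AlphaScreen displacement: compounds (up to 110uM) incubated 30 min at room temperature with a preformed 50 nM BAZ2B/50 nM biotinylated H3K14Ac peptide complex in PBS pH 7.4 with Tween-20. Donor and acceptor beads at 10 ug/mL final added, 20 min light-protected before reading.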
JMJD2A Tudor inh: JMJD2A Tudor domain (human) inhibition; O75164; AID 504339; hit rate 4.4% among 390,000; AlphaScreen JMJD2A-Tudor / H3K4me3 peptide binding; Potency, µM (doses to about 114 µM), for the others: top-dose activity change, negative = inhibition, actives largely listed as inhibitors; also: potency is read from the fitted curve at half-maximal effect; % is scaled to controls: 0 for no effect and ±100 for the full control effect; nearly all actives have a fitted effect of over 50% in size
Target sequence (O75164 whole entry, looked up, the tested form may be a part): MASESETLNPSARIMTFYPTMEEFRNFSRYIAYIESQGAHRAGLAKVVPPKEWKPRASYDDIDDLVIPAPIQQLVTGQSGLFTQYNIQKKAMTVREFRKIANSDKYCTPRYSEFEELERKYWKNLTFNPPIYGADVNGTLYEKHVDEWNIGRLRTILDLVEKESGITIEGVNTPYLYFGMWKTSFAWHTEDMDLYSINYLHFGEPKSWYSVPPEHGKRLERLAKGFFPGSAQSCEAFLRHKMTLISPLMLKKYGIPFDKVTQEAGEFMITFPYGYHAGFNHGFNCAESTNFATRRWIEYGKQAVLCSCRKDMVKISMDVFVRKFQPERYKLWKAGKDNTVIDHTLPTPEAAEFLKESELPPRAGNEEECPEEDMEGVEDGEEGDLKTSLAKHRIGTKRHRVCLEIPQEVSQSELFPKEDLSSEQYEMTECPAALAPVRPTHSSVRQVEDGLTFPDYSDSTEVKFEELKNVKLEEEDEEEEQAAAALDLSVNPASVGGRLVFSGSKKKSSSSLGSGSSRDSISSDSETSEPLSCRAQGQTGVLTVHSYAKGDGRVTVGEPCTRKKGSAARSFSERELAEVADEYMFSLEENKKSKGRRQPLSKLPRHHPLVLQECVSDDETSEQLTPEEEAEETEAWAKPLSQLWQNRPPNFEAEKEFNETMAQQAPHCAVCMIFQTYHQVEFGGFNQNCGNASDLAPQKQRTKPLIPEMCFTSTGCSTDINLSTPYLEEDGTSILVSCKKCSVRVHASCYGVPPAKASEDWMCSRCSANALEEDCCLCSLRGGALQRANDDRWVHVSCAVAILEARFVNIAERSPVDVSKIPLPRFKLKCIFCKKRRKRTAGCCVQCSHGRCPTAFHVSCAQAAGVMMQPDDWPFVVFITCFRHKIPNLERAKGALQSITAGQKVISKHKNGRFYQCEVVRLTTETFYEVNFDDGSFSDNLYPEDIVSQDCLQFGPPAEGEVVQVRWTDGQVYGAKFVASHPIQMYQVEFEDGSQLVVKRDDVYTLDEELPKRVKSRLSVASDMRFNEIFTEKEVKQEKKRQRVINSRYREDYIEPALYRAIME
G9a inh: blocks human histone lysine methyltransferase G9a. Q96KQ7. G9a H3K9 monomethylation, AlphaScreen, 2 h. Potency, µM (series often up to 102 µM), for inactives: at the top dose activity, negative = inhibition, hits mostly inhibitors. hit rate 8.8% among 350,000; also: potency is read from the fitted curve at half-maximal effect; % is scaled to controls: 0 for no effect and ±100 for the full control effect; nearly all actives have a fitted effect of over 75% in size
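Step 1: enzyme (final 20 nM) with compound, 15 min RT. Step 2: substrate peptide 500 nM and SAM 20 uM, 2 h RT. Step 3: anti-H3K9me1 antibody and AlphaScreen beads, 10 min, then plate read.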
PI5P4Ka inh: PI5P4K alpha (human) kinase inhibition; hit rate 1.2% among 330,000; max response, %; PI5P4Kalpha enzyme, ADP-Glo luminescence, 60 min; stronger effect = lower value; active = max response of -50% or lower; inconclusive = between -30% and -50%; inactive = -30% or higher; also: value at the top dose of about 77 µM; % is scaled to controls: 0 for no effect and ±100 for the full control effect
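ADP-Glo luminescence end-point after a 60 min room-temperature kinase reaction. PI5P4Kalpha and substrate in HEPES pH 7.4 buffer with EGTA, 0.1% CHAPS and 5% DMSO; ATP at 5 microM final.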
HP1b binding inh: blocks HP1-beta chromodomain binding to methylated histone tails. Potency, µM (highest dose often 114 µM), for inactives: top-dose activity change, negative = inhibition, actives largely listed as inhibitors. AlphaScreen HP1-beta / biotin-H3K9me3 peptide binding. hit rate 0.56% among 390,000. P83916. AID 540317; also: potency is read from the fitted curve at half-maximal effect; nearly all actives have a fitted effect of over 70% in size
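Compound inhibition of the preformed complex between 50 nM HP1-beta and 50 nM biotinylated H3K9me3 peptide was read by AlphaScreen. Buffer was PBS pH 7.4 with 0.01% Tween-20. Incubations ran 30 min at room temperature, with 10 ug/mL donor/acceptor beads.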
Starred values were filed as active, the others as inactive; ? = inconclusive; / = not tested or not shown; ! = not active in a repeat; [ ] = dose if it differs, or a comment. Unless noted, calls follow the shape of the dose curve; as a rule, active = well fitted curve in the direction sought with a large enough effect; inconclusive = small, poorly fitted or top-dose-only effect, or another doubt; inactive = no such curve, though single readings can be large; an effect the other way counts as inactive or inconclusive.

SMILES	PLK1 PBD block	BAZ2B inh	JMJD2A Tudor inh	G9a inh	PI5P4Ka inh	HP1b binding inh
CCCCNC(=O)c1onc(CSc2nc3ccccc3[nH]2)c1C(=O)NCCCC	2%	-3%	-23%	71µM*	1	37%
CCCCn1c(CCC)nc([N+](=O)[O-])c1Sc1ccc(Cl)cn1	-22%	-20%	-22%	14µM*	/	4%
O=C(Nc1nc2c(F)cccc2s1)C1CC1	4%	-9%	-5%	/	7	36%
Oc1ccccc1-c1csc(-c2ccccc2)n1	-18%	76%	115%	114%	27	162%
CCCCOc1ccc(CNC(=O)CCCN2C(=O)CSc3c2c(C)nn3-c2ccccc2)cc1	/	-18%	-27%	8%[59 µM]	/	13%
C=CCn1c(Cc2csc(N)n2)nnc1SCC(=O)Nc1ccc(C(=O)OCC)cc1	-3%	22µM*	79µM*	17%[59 µM]	/	33%
Nc1ccc(S(=O)(=O)c2cccc(N)c2)cc1	-3%	-3%	-15%	-2%[59 µM]	/	17%
CC1CCN(C(=O)CN(Cc2ccc(F)cc2)S(C)(=O)=O)CC1	-23%	-2%	-14%	-5%	-2	33%
COc1ccc(NC2CCCN(C(=O)c3cn(C)c4ccccc34)C2)cc1 (stereo not drawn)	-2%	?	-26%	18µM*	-3	-11%
COc1ccc(N2CC(NC(=O)C3CCCCC3)CC2=O)cc1OC (stereo not drawn)	/	-2%	-6%	?	/	11%
O=C(Cn1cnc2ccccc2c1=O)Nc1nc2ccccc2s1	-5%	6%	-8%	45µM*	9	12%
NC(=O)c1cc([N+](=O)[O-])ccc1NCCN1C(=O)c2ccc(C(=O)O)cc2C1=O	-4%	-35%	-14%	-40%	-87*	20%
CNc1sc(C(=O)c2cccs2)c(N)c1-c1nc2ccccc2s1	-17%	-6%	50µM*	?	1	-16%
O/N=C/c1cn(-c2ccccc2)nc1-c1ccccc1	-2%	-4%	-11%	-2%	7	30%
Cc1ccccc1-c1nc2c(c(SCc3cccc(Cl)c3)n1)Cc1c(CO)cnc(C)c1O2	/	-9%	-12%	-8%[59 µM]	/	26%
COc1cccc(NC(=O)N(Cc2c[nH]c3ccccc23)C2CCCCCC2)c1	/	/	-34%	-29%[59 µM]	/	27%
CC(=O)N1CCCc2ccc(NC(=O)c3ccc(C(F)(F)F)cc3)cc21	/	4%	-14%	56%[59 µM]	/	32%
O=C(Nc1ccc(C(F)(F)F)cc1)c1ccccc1Br	24µM*	0%	35µM*	2%	-26	-6%
O=C1NN(c2ccccc2)C(=O)/C1=C/c1coc2ccccc2c1=O	?	-24%	-27%	?	-64*	8%
CNc1ccc(-c2cc(OC)ccc2OC)cn1	-1%	/	/	/	-8	/
O=C(NNC(=S)NC(=O)c1ccccc1)c1cccnc1	?	-2%	-18%	22µM*	-24	17%
CC1(C)Cc2nc3sc4c(NCCO)ncnc4c3cc2CS1	-8%	-20%	-30%	/	-8	8%
COc1cc(Cl)c(C)cc1NC(=O)COC(=O)CCc1nc2ccccc2c(=O)[nH]1	-25%	8%	-12%	13µM*	-8	22%
CCN(c1ccc(C)cc1C)S(=O)(=O)c1nnc(NC(=O)CC(C)C)s1	/	-1%	-5%	2%[59 µM]	/	31%
OCc1ccc(-c2nn(Cc3ccccc3)c3ccccc23)o1	-13%	40µM*	-19%	21µM*	2	12%
CCc1nc2ccc(C(=O)NCCOc3ccc(OC)cc3)cn2c1N(CC)CCOC	-5%	/	/	/	-1	/
N=c1c[n+](N2CCOCC2)[n-]o1	?	50µM*	56µM*	8.9µM*!	1	2%
